TDP1 cell noCPT = qHTS for Inhibitors of human tyrosyl-DNA phosphodiesterase 1 (TDP1): qHTS in cells in absence of CPT | DT40 Tdp1-/- hTDP1 cells, no CPT, ATP luminescence, 48 h | Potency, µM (top dose mostly 46.2 µM), without a hit: at the top dose activity change, negative = growth inhibition, most hits filed as inhibitors | actives 15% (n = 420,000); note: potency is the fitted concentration of half-maximal effect; % is set by controls: 0 for no effect and ±100 for the full control effect; nearly all actives have a fitted effect of over 55% in size
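Growth of hTDP1-complemented DT40 Tdp1-knockout cells is measured by ATP luminescence after at least 48 hr compound exposure at 37 °C, with DMSO substituting for the 20 nM CPT used in the parallel screen.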
IL-1B inflam inh = inhibitors of inflammasome signaling (IL-1 beta secretion) | activity change, % at 57.5 µM | AID 743279 | THP-1 LPS/ATP IL-1B secretion, AlphaLISA, 16 h; stronger effect = lower value | actives 4.7% (n = 360,000); in the data active = activity change below about -50%; inconclusive = mostly about -30% to -49%; note: % is set by controls: 0 for no effect and ±100 for the full control effect
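THP-1 cells pretreated 1 hr with compounds (up to 57.5 uM final), then stimulated with LPS (250 ng/mL final) plus ATP (1.25 mM final); secreted IL-1B measured by AlphaLISA after 16 hr, decreased signal indicating inhibition.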
TDP1 cell CPT = growth inhibition of DT40 Tdp1-/-;hTDP1 cells with camptothecin (screen for TDP1 inhibitors); Potency, µM (doses to about 46.2 µM), for inactives: at the top dose activity change, negative = growth inhibition, usual class: inhibitors; chicken DT40 Tdp1-/-;hTDP1 cells + 20 nM CPT, ATP luminescence, 48 h; actives 12% (n = 420,000); note: potency is the fitted concentration of half-maximal effect; % is set by controls: 0 for no effect and ±100 for the full control effect; nearly all actives have a fitted effect of over 55% in size
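Chicken DT40 Tdp1-/- cells complemented with human TDP1, 400 cells/well, exposed to compounds plus 20 nM camptothecin for at least 48 h at 37 C; viability read as ATP content by CellTiter-Glo luminescence.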
ClpP mod = qHTS Assay for Activators of ClpP; ATP-dependent Clp protease proteolytic subunit (Bacillus subtilis (strain 168)), P80244; purified B. subtilis ClpP, FRET peptide cleavage, 20 min; Potency, µM (doses to about 57.5 µM), without a hit: top-dose activity change, negative = active; actives 1.9% (n = 340,000); AID 651965, 2013; active = well fitted falling curve with a large enough effect; inconclusive = small, poorly fitted or top-dose-only effect; inactive = no such curve, though single readings can be large or run the other way; note: potency is the fitted concentration of half-maximal effect; the source files actives as falling curves though it sought activators and does not explain the sign; nearly all actives have a fitted effect of over 65% in size
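Purified B. subtilis ClpP, 10 microg/mL final in Tris/HCl pH8 with KCl, BSA, glycerol and Tween-20, cleaved an Abz/nitrotyrosine-quenched decapeptide. Fluorescence (ex 320, em 430) was read at 0 and 20 min at room temperature. Delta was normalized to 5.8 microM ADEP and DMSO/no-enzyme controls.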
D3 antag = blocks the human D3 dopamine receptor | max response, negative = inhibition, % | actives 2.5% (n = 360,000) | D3R cells, DiscoveRx beta-arrestin luminescence, antagonist mode; stronger effect = lower value; in the data active = max response below about -50%; inconclusive = no clear call, values can overlap the other calls; note: % is set by controls: 0 for no effect and ±100 for the full control effect
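Cells plated overnight at 1500 cells/well, then exposed to library compounds with dopamine controls for 90 minutes at 37 degrees C. DiscoveRx reagent added for 30–60 minutes at room temperature; luminescence read, quantitative HTS format.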
D3 ag = D3 dopamine receptor (human) agonism; P35462; D3R DiscoveRx beta-arrestin cells, luminescence, 90 min; max activation, %; actives 0.58% (n = 410,000); AID 652048; in the data active = max activation above about 30%; note: 0% is about no effect
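Agonist mode: compounds and dopamine controls were applied to plated cells for 90 min at 37 degrees C after an overnight attachment at 1500 cells/well. Luminescent read-out followed 30 - 60 minutes at room temperature with DiscoveRx detection reagent.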
* marks the source's active call; other numbers are inactive results; ? = inconclusive; . = no result shown; ! = not confirmed by another sample. Rows were chosen to be rich in hits. Some 21% of all compounds tested hit in one or more screens of this group. Unless noted, calls come from the whole dose curve; as a rule, active = well fitted inhibition curve with a large enough effect; inconclusive = small, poorly fitted or top-dose-only effect; inactive = flat fitted curve, though single readings scatter.

SMILES	TDP1 cell noCPT	IL-1B inflam inh	TDP1 cell CPT	ClpP mod	D3 antag	D3 ag
CCC(=O)Nc1nonc1-c1nc2ccccc2n1CC(C)C	23.1µM*	-19.9	23.1µM*	0.4%	-28.8	-5.0
O=C(NCc1cccnc1)C(=O)NCC(c1cccnc1)N1CCN(c2ccc(F)cc2)CC1 (configuration not stated)	18.4µM*	.	20.6µM*	1.1%	.	5.1
O=C(/C=C/c1ccc2c(c1)OCO2)Nc1nc(-c2ccccc2)cs1	?	?	?	?	16.8	3.3
Cc1cc(Nc2ccccc2)nc2cc(O)ccc12	-27.1%	29.4	-27.7%	?	-11.4	-3.6
Cc1ccc(-c2nc3ccccc3o2)cc1NC(=O)COc1ccccc1C	3.9%	.	-8.1%	4.8%	.	.
Cc1c(C(=O)N2CCOCC2)c(S(=O)(=O)Nc2ccc(OC(F)(F)F)cc2)c(C)n1C	-24.4%	0.0	?	1.5%	-8.2	6.1
Cc1ccc(-c2nc(S(=O)(=O)c3ccc(C)cc3)c(N3CCCCC3)o2)cc1	7.31µM*	.	6.51µM*	-12.9%	.	-9.6
O=S(=O)(NCC(c1ccco1)N1CCc2ccccc2C1)c1ccc(Br)cc1 (configuration not stated)	?	-26.5	?	.	5.2	-10.4
O=C(CSc1cn[nH]n1)Nc1nc2ccccc2s1	13.7%	21.1	6.5%	.	0.4	-2.1
COc1cc(/C=C/[N+](=O)[O-])ccc1OCc1cccc(C(=O)O)c1	16.4µM*	-96.8*	16.4µM*	.	-24.1	-0.6
CC(=O)NS(=O)(=O)c1ccc2c(c1)C(=O)c1cc(S(=O)(=O)NC(C)=O)ccc1-2	-1.5%	15.6	13.1%	0.2%	23.9	0.1
COc1cc2cc(C)nc(Cc3cccc4ccccc34)c2cc1OC	23.1µM*	-8.4	14.6µM*	-10.4%	?	4.6
c1coc(CNc2ncnc3nc[nH]c23)c1	-28.0%	10.8	-25.8%	2.3%	0.0	2.5
Cc1c(C(=O)Nc2nc3ccccc3[nH]2)oc2ccc(Br)cc12	?	-6.0	?	-29.5%	-6.8	-13.3
CCOC(=O)Cn1c(S(=O)(=O)Cc2ccc(Cl)cc2)nc(-c2ccccc2)c1-c1ccccc1	16.4µM*	-3.6	18.4µM*	-9.0%	13.8	-3.2
CS(=O)(=O)Nc1ccccc1C(=O)NCc1ccco1	0.7%	8.6	5.2%	28.2µM*	?	-2.9
Cc1cccc(OCC(=O)N(Cc2ccc(F)cc2)C2CCS(=O)(=O)C2)c1C (configuration not stated)	-1.2%	1.7	-22.1%	-0.3%	-3.5	0.1
Cc1cccc(N2C(=O)c3ccccc3C2=O)n1	3.0%	-6.5	5.4%	-1.6%	-12.3	-14.7
CC(=NNc1nc2ccccc2o1)c1ncccn1	13µM*	-7.2	-114.9%	-0.4%	0.0	5.2
Cc1ccn2c(=O)c(C(=O)NCCc3ccccc3)c(O)nc2c1	23.1µM*	.	?	-14.5%	.	0.0
COc1ccc(S(=O)(=O)N2CCc3ccccc32)cc1C(=O)NCCc1ccc(S(N)(=O)=O)cc1	0.7%	-11.7	-0.6%	-3.8%	15.1	4.8
CCOC(=O)N(C)c1c(CC)nc2c(OCCOc3ccccc3)cccn12	16.4µM*	-15.0	?	3.5%	7.2	4.0
Cc1cccc(C(=O)NCC(=O)N2CCOCC2)c1	11.6%	22.9	-4.3%	1.6%	16.9	-0.6
O=S1(=O)CCO[C@H]2Cc3ccccc3[C@H]2N1Cc1ccccc1F	?	-19.9	23.1µM*!	-0.3%	0.0	-8.6
CC1C(=O)N2CCCc3cc(NC(=O)c4ccccc4F)cc1c32 (configuration not stated)	-23.7%	30.2	3.9%	?	8.6	-18.0
SMILES	TDP1 cell noCPT	IL-1B inflam inh	TDP1 cell CPT	ClpP mod	D3 antag	D3 ag
COCCNC(=O)CCCn1c(SCc2ccccc2Cl)nc2c(sc3ccccc32)c1=O	9.2µM*	.	?	-2.7%	.	-22.2
COc1ccc(C2(c3ccc(OC)cc3)NC(=O)N(CC(=O)NCC(C)c3ccccc3)C2=O)cc1 (configuration not stated)	3.4%	?	-4.0%	0.7%	14.0	1.5
Cc1ccccc1N(CC(=O)NC1CCCC1)C(=O)c1oc(C(C)(C)C)cc1C	14.1µM*	?	16.4µM*	3.6%	-20.6	-8.4
COCCNC(=O)c1nn(-c2ccc(Cl)cc2)nc1CO	2.0%	.	-14.7%	14.1µM*	.	6.0
CC(C)Oc1ccc(Cn2c(-c3ccco3)n[nH]c2=S)cc1	-20.4%	5.9	-22.7%	28.2µM*	?	-3.8
COc1cccc(Cn2c(=O)cnc3cnc(N4CCN(C)CC4)nc32)c1	-12.9%	.	?	.	.	.
CCc1nn2c(=O)cc(COC(=O)c3ccccc3NC(=O)COc3ccc(C)c(C)c3)nc2s1	6.51µM*	.	5.17µM*	4.5%	.	3.2
O=C(O)c1cc(O)c2c(c1)C(=O)c1cc(O)cc(O)c1C2=O	14.6µM*!	-23.5	13µM*!	-1.2%	-17.0	-52.5
Cc1ccccc1C(=O)NNC(=S)NC(=O)c1cccs1	18.4µM*	75.7	20.6µM*	0.6%	22.9	1.1
Cc1ccc(OCC(=O)Nc2ccc3nc(SCC(=O)N4CCCC4)sc3c2)cc1	20.6µM*	.	?	0.3%	.	7.7
COc1ccc(C(=O)N2CCC(C(=O)O)CC2)cc1	6.9%	10.2	-6.3%	-1.1%	10.8	19.6
CC1Nc2ncnc(N3CCN(c4ccccc4)CC3)c2N(Cc2ccc(Br)cc2)C1=O (configuration not stated)	20.6µM*	?	?	-2.5%	-156.2*	-78.9
CCN(CC)S(=O)(=O)c1cccc(NC(=O)CN2C(=O)NC3(CCC(C)CC3)C2=O)c1 (configuration not stated)	?	11.4	?	1.9%	19.0	0.3
COc1ccc(S(=O)(=O)N2CCC(c3nnc(-c4ccccc4C)o3)CC2)c(OC)c1	6.51µM*	.	8.2µM*	-2.0%	.	10.1
CCCCN(C=O)c1c(CC)nc2c(OCC(=O)N3CCOCC3)cccn12	-6.7%	15.2	-8.5%	-0.7%	0.0	-6.7
